Consider 40 compounds from PubChem BioAssay (EPA / NIEHS).

Active and inactive are the calls of the source. How the source made its calls: active means hit-call score of the fitted dose curve at least 0.9, where 1 is the maximum; inactive means score below 0.9.

The nature of this experiment: ATG_PBREM_CIS: Attagene CIS-FACTORIAL HepG2 Assay for human Phenobarbital-responsive Enhancer Module (PBREM) (AID 2282955). The settings on record: HepG2 PBREM cis-reporter, Attagene multiplexed transcription; actives raise or lower the signal. Here is the method:
ATG_CIS is a cell-based, multiplexed-readout assay that uses HepG2, a human liver cell line, with measurements taken at 24 hours after chemical dosing in a 24-well plate.ATG_PBREM_CIS is one of 52 assay component(s) measured or calculated from the ATG_CIS assay. It is designed to make measurements of mRNA induction, a form of inducible reporter, as detected with fluorescence intensity signals by Reverse transcription polymerase chain reaction (RT-PCR) and Capillary electrophoresis technology.Data from the assay component ATG_PBREM_CIS was analyzed into 1 assay endpoint. This assay endpoint, ATG_PBREM_CIS, was analyzed with bidirectional fitting relative to DMSO as the negative control and baseline of activity. Using a type of inducible reporter, measures of mRNA for gain or loss-of-signal activity can be used to understand the reporter gene at the transcription factor-level as they relate to the gene NR1I3. Furthermore, this assay endpoint can be referred to as a primary readout, because this assay has produced multiple assay endpoints where this one serves a reporter gene function. To generalize the intended target to other relatable targets, this assay endpoint is annotated to the nuclear receptor intended target family, where the subfamily is non-steroidal.
Human liver HepG2 cells are transiently transfected with multiple reporter transcription units (MRTUs) in 6-well plates using FuGene 6 reagent (Roche; 3 ml FuGene/1 mg DNA). The MRTU constructs are regulated by a cis-regulating element (promoter). […] A major difference between the CIS and TRANS system is that in CIS activities of endogenous TFs are measured, whereas the TRANS assay evaluates changes in activities of exogenous, chimeric NR-Gal4 proteins. […] At the end of 24 hour incubation, total RNA was isolated using TriZol reagent (Invitrogen). The isolated RNA is then reverse-transcribed using oligo(dT) primer and Mo-MLV reverse transcriptase (Invitrogen) with DNAse I (Ambion) treatment for 30 min. The one-tenth of the produced cDNA was amplified by PCR using Taq DNA polymerase (Invitrogen) and two reporter sequence-specific primers. The PCR products were fluorescently labeled by primer extension with 6-arboxyfluorescein (6-FAM) 5'-labeled reporter sequence-specific primer (2 min at 95 C, 20 s at 68 C and 10 min at 72 C) and these products were digested with 5U of HpaI (New England Biolabs) for 2h at 37 C. The fragments were purified using Qiaquick PCR columns (Qiagen), analyzed on an ABI 3130xL genetic analyzer (Applied Biosystems) with peak positions identified by using a set of X-rhodamine (ROX)-labeled MapMarker1000 molecular weight standards (BioVentures). The raw capillary electrophoresis data was processed using Attagraph software (Attagene).
For `Cc1cc(Cl)ccc1O`, the result was inactive.

As for `C=CC(=O)NC(C)(C)CC(C)=O`, the outcome was inactive.

Take `Cc1ccc2nc3sc(=O)sc3nc2c1`: the result was inactive.

Regarding `O=C(NC(=O)c1c(F)cccc1F)Nc1ccc(Cl)cc1`, the result was inactive.

As to `CC(C)(C1CCC(O)CC1)C1CCC(O)CC1` (stereo not given), the result was inactive.

For the compound `O=C(CCl)NCO`, the outcome was inactive.

For `CCOC(=O)CC(=O)CCl`, the result was inactive.

Consider `CCCCC(CC)COC(=O)Cl` (stereo not given), for which the outcome was inactive.

As for `Cc1c([N+](=O)[O-])c(C)c([N+](=O)[O-])c(C(C)(C)C)c1[N+](=O)[O-]`, the result was inactive.

As for `O=C(NC(=O)c1c(F)cccc1F)Nc1cc(Cl)c(OC(F)(F)C(F)C(F)(F)F)cc1Cl` (stereo not given), the outcome was inactive.

In general, AC50 refers to the concentration giving half of the maximal activity seen. As for `COC(=O)c1cc(Oc2ccc(Cl)cc2Cl)ccc1[N+](=O)[O-]`, the AC50 was 11.8 µM (active).

Regarding `Clc1cccc(Cl)c1Cl`, the outcome was inactive.

Regarding `CCCCCCCCCCCCCCC(Br)C(=O)O` (stereo not given), the AC50 is 100 µM (active).

Turning to `CNC(=O)N(C)c1nc2ccccc2s1`, the result was inactive.

For `OCCN(CCO)CCO`, the result was inactive.

For `O=C(O)CC(O)(CC(=O)O)C(=O)O`, the result was inactive.

Turning to `O=C1C[C@@H]2OCC=C3CN4CC[C@]56c7ccccc7N1[C@H]5[C@H]2[C@H]3C[C@H]46`, the outcome was inactive.

With `Cc1cc(Cl)ccc1OCCCC(=O)O`, the outcome was inactive.

Consider `O=[N+]([O-])c1ccccc1O`, for which the result was inactive.

In the case of `C#CCOC(=O)/C=C(C)/C=C/CC(C)CCCC(C)C` (stereo not given), the outcome was inactive.

With `CCC[CH2][Sn]([Cl])([Cl])[CH2]CCC`, the outcome was inactive.

In the case of `CC(C)[C@@H](Nc1ccc(C(F)(F)F)cc1Cl)C(=O)OC(C#N)c1cccc(Oc2ccccc2)c1` (stereo not given in full), the AC50 was 1.43 µM (active).

On to `Brc1ccc(Oc2c(Br)cc(Br)cc2Br)c(Br)c1`, for which the outcome was inactive.

For `CCC[N+](CCC)(CCC)CCC`, the result was inactive.

Consider `Cc1cc(SCc2sc(-c3ccc(C(F)(F)F)c(F)c3)nc2C)ccc1OCC(=O)O`, for which the outcome was inactive.

As for `CNC(=O)CSP(=O)(OC)OC`, the outcome was inactive.

As to `CCOc1ccc(N)cc1`, the result was inactive.

`O=CCCl`: the AC50 was 25.2 µM (active).

As for `ClCc1ccccc1CCl`, the outcome was inactive.

As for `CCCCOP(=O)(CCCC)OCCCC`, the result was inactive.

On to `C1CCC(C2CCCCC2)CC1`, for which the outcome was inactive.

With `CN(C)c1ccc(N=O)cc1`, the outcome was inactive.

In the case of `CC(C)(c1ccc(O)c(-c2ccccc2)c1)c1ccc(O)c(-c2ccccc2)c1`, the result was inactive.

For the compound `OC(Cc1ccccc1Cl)(Cn1cncn1)C1(Cl)CC1` (stereo not given), the AC50 is 19.8 µM (active).

Turning to `CC1(C)[C@H](/C=C2\CCSC2=O)[C@@H]1C(=O)OCc1coc(Cc2ccccc2)c1`, the AC50 is 0.313 µM (active).

As for `C=CCCl`, the outcome was inactive.

`C=C(C)C(=O)OCCCCOC(=O)C(=C)C`: the outcome was inactive.

On to `C=CC(=O)OCC(COC(=O)C=C)(COC(=O)C=C)COC(=O)C=C`, for which the outcome was inactive.

For the compound `O=S(=O)(c1ccc(Cl)cc1)c1cc(Cl)c(Cl)cc1Cl`, the result was inactive.

As for `Cc1cccc(N=Nc2ccc(N(C)C)cc2)c1`, the outcome was inactive.
